According to PubChem BioAssay (NCI):
The panel holds about 83,000 compounds, 20% with a hit somewhere; the sample as a whole holds those more often.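 96-well plates, one dose, 48 hours. Percent growth reported; active if below 10.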 Values without a mark were called inactive. Active and inactive are the calls of the source.

Legend:
Test in all cases: NCI-60 one-dose screen, 48 h (100 = growth as untreated, 0 = no growth, -100 = all killed)
Conditions in all cases: 10 µM unless noted
DU-145 prostate = test system: DU-145 prostate
K-562 leukemia = test system: K-562 leukemia
MALME-3M melanoma = test system: MALME-3M melanoma
MDA-MB-231 breast = test system: MDA-MB-231 breast
RXF 393 renal = test system: RXF 393 renal
SF-268 CNS = test system: SF-268 CNS
SF-295 CNS = test system: SF-295 CNS
SF-539 CNS = test system: SF-539 CNS
UACC-257 melanoma = test system: UACC-257 melanoma
M14 melanoma = test system: M14 melanoma
HCT-15 colon = test system: HCT-15 colon
HT29 colon = test system: HT29 colon
SNB-75 CNS = test system: SNB-75 CNS
SNB-19 CNS = test system: SNB-19 CNS
U251 CNS = test system: U251 CNS
PC-3 prostate = test system: PC-3 prostate
SK-MEL-5 melanoma = test system: SK-MEL-5 melanoma
UACC-62 melanoma = test system: UACC-62 melanoma
LOX IMVI melanoma = test system: LOX IMVI melanoma
SK-MEL-28 melanoma = test system: SK-MEL-28 melanoma

| SMILES | growth (DU-145 prostate) | growth (K-562 leukemia) | growth (MALME-3M melanoma) | growth (MDA-MB-231 breast) | growth (RXF 393 renal) | growth (SF-268 CNS) | growth (SF-295 CNS) | growth (SF-539 CNS) | growth (UACC-257 melanoma) | growth (M14 melanoma) | growth (HCT-15 colon) | growth (HT29 colon) | growth (SNB-75 CNS) | growth (SNB-19 CNS) | growth (U251 CNS) | growth (PC-3 prostate) | growth (SK-MEL-5 melanoma) | growth (UACC-62 melanoma) | growth (LOX IMVI melanoma) | growth (SK-MEL-28 melanoma) |
| --- | --- | --- | --- | --- | --- | --- | --- | --- | --- | --- | --- | --- | --- | --- | --- | --- | --- | --- | --- | --- |
| O=c1nc(-c2ccccc2)c2cc(-c3ccc(C(F)(F)F)nc3)ccc2[nH]1 | 103% | 103% | 111% | 91.9% | 105% | 98.1% | 103% | 93.2% | 109% | 98.6% | 97.8% | 111% | 117% | 101% | 105% | 96.2% | 94.8% | 97.3% | 93.1% | 108% |
| CCOC(=O)c1[nH]c2c(c1C)-c1[nH]c(=O)c(S(=O)(=O)c3ccccc3)cc1SC2 | 15.4% [100 µM] | 49.8% [100 µM] | 4.32% [100 µM] (active) | 25.6% [100 µM] | -5.27% [100 µM] (active) | 21.8% [100 µM] | 8.44% [100 µM] (active) | 30% [100 µM] | 66.8% [100 µM] | 51.8% [100 µM] | 72.8% [100 µM] | 13.4% [100 µM] | 17% [100 µM] | 94.7% [100 µM] | 31.9% [100 µM] | -29.5% [100 µM] (active) | 35.9% [100 µM] | 21.2% [100 µM] | 50% [100 µM] | 20.7% [100 µM] |
| Cc1cccc(Oc2ccc(Nc3ncnc4ccc(NC(=O)CN5CCN(C)CC5)cc34)cc2Cl)c1 | 33.2% | -6.17% (active) | -72.6% (active) | -47.2% (active) | -65.6% (active) | 42% | 63.9% | -77.1% (active) | -66.4% (active) | -72.7% (active) | 5.82% (active) | -30.1% (active) | 80.8% | 28.4% | 9.58% (active) | 33.1% | -76.7% (active) | -27.4% (active) | -94.2% (active) | -84.6% (active) |
| COc1ccc(/C=C/c2c(C(=O)/C=C/c3ccccc3)c(C)nc3ccccc23)cc1 | 5.61% (active) | 6.28% (active) | 17.8% | 31.3% | -23% (active) | 45.3% | 22.1% | -39.5% (active) | 8.08% (active) | 15.3% | -26.2% (active) | 1.64% (active) | 29.4% | 16.3% | -59.9% (active) | 26.9% | 21.2% | 19.1% | -82.3% (active) | 18.7% |
| N#Cc1c(-c2ccccc2)nc(SCc2nnc(-c3ccc(Cl)cc3)o2)[nH]c1=O | 108% | 84.1% | 88.9% | 103% | 106% | 100% | 89.5% | 104% | 94.7% | 92.1% | 101% | 94.1% | 93.9% | 100% | 81% | 61.5% | 99.5% | 98.5% | 94.1% | 110% |
| C=C1C(=O)O[C@H]2[C@H]1CC/C(COC(=O)c1cc3cc(Cl)ccc3[nH]1)=C\CC[C@@]1(C)O[C@@H]21 | -96.1% (active) | -21.1% (active) | -76.9% (active) | -77.8% (active) | -88.7% (active) | -88.3% (active) | 39.2% | -90.4% (active) | -76.3% (active) | -56.9% (active) | -61.1% (active) | -75.9% (active) | -97.3% (active) | 12.6% | -88.8% (active) | -56.3% (active) | -88.6% (active) | -78.7% (active) | -93.2% (active) | -83.3% (active) |
| CN(C)CCCC1(c2ccc(F)cc2)OCc2cc(-c3cc4ccccc4s3)ccc21 (stereo not given) | 18% | -17.5% (active) | -77.4% (active) | -42.4% (active) | 34.8% | 38.3% | 70.4% | -58.8% (active) | -29.1% (active) | -68.7% (active) | -49% (active) | -67.1% (active) | 25.2% | 71.2% | -83% (active) | 28.8% | 60.9% | -62.1% (active) | -93.6% (active) | -87.5% (active) |
| C/C=C(/C)n1cnc2c(Nc3ccccn3)nc(Cl)nc21 | 109% | 95.6% | 106% | 107% | 105% | 99.2% | 104% | 102% | 97.6% | 101% | 103% | 98.1% | 87.9% | 107% | 99.8% | 95.3% | 101% | 95.8% | 95.3% | 105% |
